# MITF inh: inhibitors of human MITF; O75030; AlphaScreen MITF homodimerization, bead proximity signal; inhibition, % at 2.6 µM; actives 0.91% (n = 650,000); AID 1259374; in the data active means inhibition above about 50%;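 further: 0% = vehicle wells with protein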
# Target sequence (O75030 whole entry, looked up): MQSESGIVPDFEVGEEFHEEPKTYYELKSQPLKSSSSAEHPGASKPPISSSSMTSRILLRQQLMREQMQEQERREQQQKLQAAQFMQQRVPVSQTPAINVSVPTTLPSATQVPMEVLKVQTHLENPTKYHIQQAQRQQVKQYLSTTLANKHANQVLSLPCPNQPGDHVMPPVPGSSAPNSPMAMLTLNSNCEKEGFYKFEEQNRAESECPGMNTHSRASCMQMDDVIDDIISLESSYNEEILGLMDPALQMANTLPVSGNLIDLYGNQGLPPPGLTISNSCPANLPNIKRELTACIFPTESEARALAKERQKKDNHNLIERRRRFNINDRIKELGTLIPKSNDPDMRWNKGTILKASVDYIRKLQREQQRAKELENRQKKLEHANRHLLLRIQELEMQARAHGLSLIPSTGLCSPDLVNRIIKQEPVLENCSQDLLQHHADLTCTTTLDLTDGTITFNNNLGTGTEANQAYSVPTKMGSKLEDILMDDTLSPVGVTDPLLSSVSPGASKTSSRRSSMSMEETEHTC
# FBW7 activator: activators of human E3 ligase FBW7; Q969H0; AlphaScreen FBW7–phospho-cyclin E peptide binding, activator screen; normalized activity (activation), % at 26.1 µM; actives 0.13% (n = 650,000); AID 1259310; in the data active means normalized activity above about 1.9%;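 further: purified mutant Fbw7 with reduced substrate affinity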
# TEAD-YAP inh: TEAD-YAP interaction inhibition; HEK-TIYL cells, TEAD-Gal4/YAP UAS-luciferase luminescence; inhibition, % at 9.12 µM; actives 1.4% (n = 640,000); AID 1259422; in the data active means inhibition above about 32%;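 further: 0% = median of test compound wells and 100% = reference inhibitor wells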
# GPR151 ag: activates the human receptor GPR151. actives 1% (n = 650,000). PathHunter beta-arrestin GPR151 cells, luminescence. AID 1508602. activation, % at 11.2 µM. Q8TDV0; in the data active means activation above about 4.9%;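 further: 0% = median of compound wells and 100% = cells with positive control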
# GPR151 confirm: human GPR151 activation, confirmation screen | shares compounds with GPR151 ag | GPR151 PathHunter beta-arrestin cells, luminescence, 90 min; % of EA-reagent control over plate median | activation, % at 11.2 µM | 6,700 tested, under 10 active;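 active means mean percent activation across replicates above the confirmation screen cutoff of 4.91%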
# GPR119 counter: counter-screen for GPR151 activators: effect on human GPR119; shares compounds with GPR151 ag; GPR119 PathHunter beta-arrestin cells, luminescence, 90 min; 0 = compound-well median, 100 = enzyme-acceptor control; activation, % at 11.2 µM; actives 0.3% (n = 6,700); AID 1508611;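 active means mean percent activation in the counterscreen above 29.09%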;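 further: counterscreen on off-target GPR119 to flag nonselective hits from the GPR151 activator screen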
# The depositor's hits bear a star; . = not tested or not shown; ! = not confirmed by another sample. The list is not random: actives were taken first. Their share in the collection is about 3.4%.
SMILES,MITF inh,FBW7 activator,TEAD-YAP inh,GPR151 ag,GPR151 confirm,GPR119 counter
Fc1ccccc1N1CCN(Cc2cccnc2)CC1,46,0,7,0,.,.
COc1ccccc1-n1c(=S)sc2c(=O)n(-c3ccccc3)c(SCC(=O)NC3CCCCC3)nc21,16,0,-4,6.0*,-1,-20
O=C(CN1CCN(S(=O)(=O)c2ccc(Cl)cc2)CC1)c1ccc(F)cc1,-7,0,-6,15*,-1,-6
COc1ccc(-c2[nH]ncc2CN[C@@H]2C[C@@H](C(=O)NC(C)C)N(Cc3ccccc3)C2)cc1,8,0,-1,5.7*,0,-4
Cc1ccc(C(C)CCN2CCC3(CCC(CNC(=O)C(C)C)O3)CC2)o1 (configuration not stated),-4,0,-12,7.8*,0,0
Nc1nccc(-c2cnc3nc(C4COc5ccc(C(=O)NCCc6cccnc6)cc5C4)[nH]c3c2)n1 (configuration not stated),-6,1,-5,1,.,.
O=C(Cc1cccs1)N/N=C\C=C\c1ccccc1,9,0,-40,0,.,.
OCCC1CCCCN1c1ccnc2c(-c3ccsc3)cnn12 (configuration not stated),-9,0,-54,5.4*,0,0
COc1ccc(CNc2c(C)c(C)nc3ncnn23)cc1,12,0,26,1,.,.
Cc1cccn2cc(-c3c[nH]c4ccccc34)nc12,1,0,-46,1,.,.
CC(C)(C)NC(=O)NC(=O)COC(=O)Cn1cnc2ccccc2c1=O,4,0,2,6.8*,0,2
CS(=O)(=O)N(CC(=O)O)c1cc(C(F)(F)F)ccc1Cl,3,0,6,6.3*,-1,-10
COC(=O)c1ccccc1NC(=O)CSc1n[nH]c(-c2ccccc2)n1,11,1,4,5.0*,-1,-13
CCC(C)NC(=O)c1nn(-c2cc(OC)cc(OC)c2)c(=O)c2ccccc12 (configuration not stated),6,1,15,0,.,.
CC1(C(=O)N2CCC3(CC2)CC3C(=O)N2CCN(c3ccccn3)CC2)CCCCC1 (configuration not stated),37,0,-3,-1,.,.
O=S(=O)(c1ccc(N2CCCC(C(F)(F)F)C2)nc1)N1CCCC1 (configuration not stated),-2,0,-4,5.8*,0,3
CCOc1ccccc1/C=c1\sc2nc(-c3ccccc3OC(C)=O)nn2c1=O,7,0,-3,1,.,.
CCC(C)Nc1nnnc2c1cnn2-c1ccccc1 (configuration not stated),4,0,-33,-2,.,.
Cc1c(CCO)sc[n+]1CC(=O)OC1CC(C)CCC1C(C)C (configuration not stated),-2,0,1,5.4*,1,15
COc1ccc(C#N)c(S(=O)Cc2ccccc2)c1 (configuration not stated),10,0,0,0,.,.
CC(=O)N1CCc2cc(Br)cc(S(=O)(=O)NC3CCCc4ccccc43)c21 (configuration not stated),13,0,-11,5.1*,0,11
O=c1cc2oc3cc(O)c(O)cc3c(-c3ccccc3)c-2cc1O,104*,0,13,6.2*,-1,2
Cc1ccccc1-c1nnc2n1N=C(c1ccc(Cl)cc1)CS2,4,0,3,6.6*,0,5
COc1cccc(NC(=O)Nc2nnc(SCc3ccccc3F)s2)c1,-8,0,6,-1,.,.
COCC(C)NC(=O)c1ccc(OC2CCN(Cc3ccccn3)CC2)cc1 (configuration not stated),-3,0,2,5.8*,0,-7
SMILES,MITF inh,FBW7 activator,TEAD-YAP inh,GPR151 ag,GPR151 confirm,GPR119 counter
NNc1nc2sc3c(c2c(=O)n1-c1ccccc1)CCCCC3,5,0,-18,-1,.,.
CCOC(=O)N1CCc2c(sc(NC(=O)c3ccc(Br)s3)c2C#N)C1,9,0,3,9.1*,0,5
O=C(NCC1CCCN(S(=O)(=O)/C=C/c2ccccc2)C1)c1cc2ccccc2[nH]1 (configuration not stated),-14,0,4,-1,.,.
Cc1ccc2oc(-c3ccc(C(=O)Nc4ccc(NC(=O)C(C)(C)C)cc4)cc3)nc2c1,-2,0,-39,2,.,.
Cc1cccc(NC(=O)C(=S)NC2CCCC2)c1C,-12,0,-26,8.2*,1,9
C/C(CC(=O)Nc1ccc2c(c1)OCCO2)=N\NC(=O)C(=O)Nc1ccc(C)cc1,1,0,-5,7.0*,0,5
CCOC(=O)c1cccc(N2C(=O)C3C4C=CC(C4=C(C)C)C3C2=O)c1 (configuration not stated),8,0,-12,3,.,.
COc1ccc(Cl)cc1NC(=O)CCn1nc(C)c(C)c1C,4,0,-15,0,.,.
COc1cc(CNC2CCCC2)cc(OC)c1,27,0,6,-1,.,.
c1cncc(CSc2ccc(-c3cccnc3)nn2)c1,4,0,-19,7.0*,1,6
O=C(O)c1ccc(NC2=C/C(=N/S(=O)(=O)c3cccs3)c3ccccc3C2=O)cc1,7,0,-11,-2,.,.
Cn1c(=O)n(CC(=O)NCc2ccc(F)cc2)c2cccnc21,0,0,-20,10*,0,0
CCOc1ccccc1C(=O)N/N=C/c1cc([N+](=O)[O-])cc(OC)c1O,-14,0,-6,-1,.,.
CCCCOc1c(Cl)cc(C2NC(=O)NC(C)=C2C(C)=O)cc1OCC (configuration not stated),-2,0,-4,-1,.,.
COc1cccc(OC)c1C(=O)Nn1c(-c2ccc(F)cc2)nc2ccccc2c1=O,-9,0,-4,0,.,.
Cc1cc(Cl)ccc1OC(C)C(=O)NCc1ccco1 (configuration not stated),12,0,4,6.9*,1,16
CC(C)N(CCNC(=O)c1cccc(NCCCN2CCCC2=O)c1)C(C)C,3,0,-1,5.0*,-1,5
COc1ccc(CNS(=O)(=O)c2ccc3[nH]c(=O)ccc3c2)cc1,8,0,3,6.6*,0,-6
